We go through six molecules from PubChem BioAssay.

Activity calls are given as the source filed them.

Assay [1] has as its system Human papillomavirus type 1a protein E7 (residues 44-93). Description: HPV1a E7 fragment binders on microarrays, primary screen, biochemical, small-molecule microarray, residues 44-93, 635 nm fluorescence (AID 1108).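 Also: E7 fragment applied at 1 µg/mL in TBST for 1 h at 4 C; score combines spot fluorescence with its signal to noise ratio.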 The following applies: small-molecule microarray binding, fluorescence 635 nm; higher = more signal.
Assay [2] in a line: modulators of HCV replicon luciferase signal, primary screen, HCV replication inhibitor project, Huh7 cells, luciferase reporter (AID 1109).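 Also: huh7 hepatoma cells harbouring a luciferase neomycin HCV replicon reporter; luciferase luminescence as measure of HCV replicon replication; test concentration not given here.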 The following applies: 48 h, higher = more signal. In general terms: A replicon is a self-replicating genome or part of one, used to study replication in cells.
Assay [3] has as its target Left-right determination factor 2 (Homo sapiens) (UniProt O00292). Description: LEFTY2 binders on small-molecule microarrays, primary screen, biochemical, small-molecule microarray, 635 nm fluorescence scan (AID 1110). The following applies: LEFTY2 binding, higher = more signal.
Assay [4] addresses Calmodulin-1 (Homo sapiens) (UniProt P0DP23). Description: CALM1 binders on microarrays, EGTA buffer, profiling panel, biochemical, small-molecule microarray, Cy5-labelled CALM1 (AID 1111).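 Also: labelled calmodulin applied in Tris saline Tween buffer holding calcium plus EGTA and DTT.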 The following applies: Cy5-CALM1 binding fluorescence, higher = more signal.
Assay [5] shares this target. The assay can be described thus: calcium-bound CALM1 binders on microarrays, profiling panel, artefact control for SMM control-protein annotation, biochemical, small-molecule microarray, Cy5-labelled CALM1, plus calcium (AID 1112).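 Also: score merges spot fluorescence with signal to noise from triplicate slides.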 The following applies: Cy5-CALM1 binding fluorescence, higher = more signal.
Assay [6] is described as follows: small-molecule microarray binders of probe aWnt5a, primary screen, biochemical, biotinylated probe, 635/667 nm fluorescence (AID 1113).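 Also: score merges 667 nm fluorescence intensity with signal-to-noise per printed feature.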 Conditions: higher = more signal.
The nature of assay [7]: small-molecule microarray binders of probe aShh, primary screen, biochemical, biotinylated probe, 635/667 nm fluorescence (AID 1114).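 Also: probe is biotin-labelled aShh protein from a stem cell growth factor screen; measures binding of labelled protein to compounds printed on the slide; score merges feature fluorescence at 667 nm with signal-to-noise.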 The following applies: higher = more signal.
Assay [8] is described as follows: small-molecule microarray binders of probe aNog, primary screen, biochemical, biotinylated probe, 635/667 nm fluorescence (AID 1115).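 Also: probe is biotinylated aNog protein used at 0.15 µg/mL for 1 h at 4 C; z-score combines 667 nm fluorescence of each spot with its signal to noise.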 The following applies: higher = more signal.
Assay [9] concerns the target Torsin-1A-interacting protein 1 (Homo sapiens) (UniProt Q5JTV8). The assay can be described thus: LAP1 binders from COS7 cell lysate, primary screen, small-molecule microarray, 635/667 nm fluorescence (AID 1116). Conditions: COS7-hLAP1 lysate binding, 635 nm fluorescence, higher = more signal.
In assay [10] the target is Alpha-bungarotoxin (Bungarus multicinctus) (UniProt P60615). Description: alpha-bungarotoxin binders on microarray, profiling panel, artefact control for SMM control protein annotation, biochemical, small-molecule microarray, Alexa647 label, 635/667 nm fluorescence (AID 1117). The following applies: alpha-BTX-A647 binding fluorescence, higher = more signal.
Assay [11] deals with Albumin (Bos taurus) (UniProt P02769). Description: bovine serum albumin binders on microarray, profiling panel, artefact control for SMM control protein annotation, biochemical, small-molecule microarray, Alexa647 label, 635/667 nm fluorescence (AID 1118).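 Also: score merges 667 nm emission intensity and signal-to-noise per printed compound spot.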 Conditions: BSA-A647 binding, fluorescence 635 nm, higher = more signal.
The nature of assay [12]: small-molecule microarray binders of probe aXIP, primary screen, biochemical, NeuroSMM set, 635/667 nm fluorescence (AID 1119).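 Also: probe is the protein aXip251-270 applied at 1 µg/mL to compound-printed slides; binding of probe to printed compounds measured as 667 nm fluorescence plus signal to noise.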 The following applies: higher = more signal, called active from +8 up or from −8 down.
Assay [13] is described as follows: small-molecule binders of probe aNOTCH3, primary screen, biochemical, small-molecule microarray, 635/667 nm fluorescence (AID 1120).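 Also: probe is a biotin-tagged antibody raised against NOTCH3 rather than NOTCH3 protein; score merges spot fluorescence near 667 nm with spot signal to noise.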 Conditions: higher = more signal.
Assay [14] is described as follows: small-molecule binders of probe aNOTCH2, primary screen, biochemical, small-molecule microarray, 635/667 nm fluorescence (AID 1121).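 Also: score merges feature fluorescence read at 667 nm with its signal to noise.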 The following applies: higher = more signal.
Assay [15] has as its target Carbonic anhydrase 2 (Homo sapiens) (UniProt P00918). Description: CAII small-molecule binders, profiling panel, biochemical, small-molecule microarray, Alexa647-labelled CAII (AID 1122). The following applies: CAII-A647 binding fluorescence, higher = more signal.
Assay [16] in a line: COS7 lysate on small-molecule microarray, probe aHis, 635 nm (AID 1123).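 Also: z-score combines 667nm fluorescence intensity with signal-to-noise per printed compound spot.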 Conditions: COS7 cell lysate, fluorescence, higher = more signal.
The nature of assay [17]: compound binding in COS7 lysate, probe aLAP1, primary screen, cell lysate, small-molecule microarray (AID 1124).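 Also: lysate comes from COS7 cells expressing LAP1 and is applied at 0.3 µg/mL; score merges spot fluorescence near 667 nm with signal-to-noise over triplicate slides.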 The following applies: probe aLAP1, fluorescence, higher = more signal.
The subject of assay [18] is Sam68 (KHDRBS1). The assay can be described thus: Sam68 small-molecule binders, primary screen, biochemical, small-molecule microarray, 635 nm fluorescence (AID 1125).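 Also: score merges 667 nm channel intensity with signal to noise over triplicate slides.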 Conditions: small-molecule microarray binding, higher = more signal.
The test system of assay [19] is Chordin-like protein 2 (CHRDL2). Description: CHRDL2 small-molecule binders, primary screen, biochemical, small-molecule microarray, 635 nm fluorescence (AID 1126).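 Also: printed compound slides probed with Chrdl2 protein at 4 µg/mL for 1 h at 4 C; score merges 667 nm emission intensity with signal to noise over three replicate slides.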 The following applies: small-molecule microarray binding, fluorescence 635 nm; higher = more signal.
Assay [20] concerns the target Concanavalin-A (Canavalia ensiformis) (UniProt P02866). Description: ConA small-molecule binders, primary screen, artefact control for SMM control protein annotation, biochemical, small-molecule microarray, Alexa647 label, 635 nm (AID 1127).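 Also: z combines 667 nm emission intensity with signal-to-noise across three replicate slides.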 The following applies: ConA-A647 binding fluorescence, higher = more signal.

Alpha-bungarotoxin (Bungarus multicinctus), sequence (P60615 whole entry, looked up): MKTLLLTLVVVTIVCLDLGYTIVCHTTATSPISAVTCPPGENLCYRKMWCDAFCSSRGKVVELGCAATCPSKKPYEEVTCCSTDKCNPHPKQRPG
Albumin (Bos taurus), sequence (P02769 whole entry, looked up): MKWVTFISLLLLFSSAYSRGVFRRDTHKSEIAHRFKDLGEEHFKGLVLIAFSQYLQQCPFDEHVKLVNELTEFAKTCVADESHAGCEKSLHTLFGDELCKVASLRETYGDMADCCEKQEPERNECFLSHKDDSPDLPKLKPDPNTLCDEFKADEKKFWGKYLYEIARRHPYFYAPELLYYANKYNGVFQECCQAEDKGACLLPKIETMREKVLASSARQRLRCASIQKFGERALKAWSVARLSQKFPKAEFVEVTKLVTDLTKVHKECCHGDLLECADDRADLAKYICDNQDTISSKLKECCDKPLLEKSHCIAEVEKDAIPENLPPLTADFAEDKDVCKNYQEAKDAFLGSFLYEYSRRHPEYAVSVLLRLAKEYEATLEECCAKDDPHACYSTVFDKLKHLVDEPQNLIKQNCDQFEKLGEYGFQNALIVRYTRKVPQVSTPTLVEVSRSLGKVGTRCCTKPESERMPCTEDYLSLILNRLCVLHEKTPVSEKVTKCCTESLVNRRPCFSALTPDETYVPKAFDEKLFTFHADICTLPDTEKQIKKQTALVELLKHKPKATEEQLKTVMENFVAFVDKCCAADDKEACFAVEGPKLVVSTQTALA
Torsin-1A-interacting protein 1 (Homo sapiens), sequence (Q5JTV8 whole entry, looked up): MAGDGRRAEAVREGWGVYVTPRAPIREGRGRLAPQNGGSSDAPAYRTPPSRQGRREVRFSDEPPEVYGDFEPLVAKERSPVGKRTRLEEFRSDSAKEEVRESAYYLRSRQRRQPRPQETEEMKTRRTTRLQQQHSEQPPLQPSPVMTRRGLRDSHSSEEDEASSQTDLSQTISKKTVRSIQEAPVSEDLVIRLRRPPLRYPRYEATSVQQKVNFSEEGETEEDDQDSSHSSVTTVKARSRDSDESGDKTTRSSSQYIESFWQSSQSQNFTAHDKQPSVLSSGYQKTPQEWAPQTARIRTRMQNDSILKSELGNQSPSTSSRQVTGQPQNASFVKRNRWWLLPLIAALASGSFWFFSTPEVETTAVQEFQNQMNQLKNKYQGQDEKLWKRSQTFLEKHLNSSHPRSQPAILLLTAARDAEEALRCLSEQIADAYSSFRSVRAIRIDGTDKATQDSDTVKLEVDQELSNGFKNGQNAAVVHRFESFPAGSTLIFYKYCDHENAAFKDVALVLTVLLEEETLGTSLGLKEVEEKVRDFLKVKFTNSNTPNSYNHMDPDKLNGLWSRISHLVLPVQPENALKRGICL
Concanavalin-A (Canavalia ensiformis), sequence (P02866 whole entry, looked up): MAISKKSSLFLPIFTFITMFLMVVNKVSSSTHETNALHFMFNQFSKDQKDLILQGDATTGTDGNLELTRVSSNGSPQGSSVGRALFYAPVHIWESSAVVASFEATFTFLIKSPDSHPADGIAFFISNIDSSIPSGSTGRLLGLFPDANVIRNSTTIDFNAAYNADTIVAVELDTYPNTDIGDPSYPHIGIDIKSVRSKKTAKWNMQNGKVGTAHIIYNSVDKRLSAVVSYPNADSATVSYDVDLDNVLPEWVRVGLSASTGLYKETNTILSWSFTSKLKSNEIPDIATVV
Left-right determination factor 2 (Homo sapiens), sequence (O00292 whole entry, looked up): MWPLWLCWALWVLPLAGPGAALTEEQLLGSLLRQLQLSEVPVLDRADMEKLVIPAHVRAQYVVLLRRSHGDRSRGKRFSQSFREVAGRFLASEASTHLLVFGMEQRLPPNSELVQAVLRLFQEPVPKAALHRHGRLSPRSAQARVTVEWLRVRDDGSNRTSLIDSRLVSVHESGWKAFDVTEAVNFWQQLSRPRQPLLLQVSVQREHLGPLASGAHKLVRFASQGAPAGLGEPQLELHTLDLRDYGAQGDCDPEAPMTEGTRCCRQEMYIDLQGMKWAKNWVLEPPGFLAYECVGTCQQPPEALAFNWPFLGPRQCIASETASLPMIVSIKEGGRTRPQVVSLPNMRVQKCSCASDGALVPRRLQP

Consider `O=C1NC(=O)C2C1C=CC(C(O)c1ccc(-c3ccccc3)s1)N2Nc1ccccn1` (stereo not given), for which the composite z-score in [1] is -1.13; in assay [3], 0.18; in [4], 0.0183; in [5] it was 0.0403; in [6], 0.0746; in assay [7] it was -0.0961. Further, the composite z-score was -0.0545 in assay [8]; 2.8 in assay [9]; 0.435 in [10]; 0.781 in [11]; -0.115 in [13]; 0.11 in assay [14]. For the same molecule, the composite z-score in assay [15] is 0.91; in assay [16] it was 0.978; in [17], 1.22; in assay [18], 0.105; in assay [19], 0.398; in [20], 0.83. Besides, the z-score in [2] is -0.684. Further, the composite Z-score in assay [12] was -1.39 (inactive).

As to `CN(C)C(=O)[C@@]1(CCS(=O)(=O)c2ccccc2)N=C(c2ccc(OCCCO)cc2)O[C@H]1c1ccccc1CN=[N+]=[N-]`, the composite z-score in [1] was 1.42; in assay [3], 0.446; in [4] it was 1.42; in [5] it was -0.335; in assay [6], 0.063; in [7], 0.108. The composite z-score was -0.274 in assay [8]; 1.09 in assay [9]; 1.06 in [10]; 0.9 in assay [11]; 0.167 in assay [13]; -0.0478 in assay [14]. For the same molecule, the composite z-score in [15] came out at 0.553; in assay [16], 2.45; in assay [17] it was 0.527; in assay [18] it was 1.3; in assay [19] it was 0.205; in assay [20], 1.08. Moreover, the z-score in assay [2] was -1.28. For the same molecule, the composite Z-score in [12] is 0.24 (inactive).

Consider `COC(=O)[C@@]1(Cc2ccccc2N=[N+]=[N-])N=C(c2ccc(OCCCO)cc2)O[C@H]1c1ccccc1`, for which the composite z-score in assay [1] is 1.34; in [3] it was -0.319; in [4], 0.694; in [5], 0.278; in assay [6] it was 0.0136; in [7], 0.0121. Further, the composite z-score in [8] is -0.466; in [9], 1.37; in assay [10], 0.873; in assay [11] it was 0.371; in assay [13], -0.0377; in assay [14], -0.0563. Also, the composite z-score in [15] was 0.593; in assay [16], 1.28; in assay [17], 0.156; in assay [18], 1.16; in assay [19], -0.608; in assay [20] it was 1.11. Moreover, in [2], the z-score was -3.38. Besides, the composite Z-score in assay [12] was 0.17 (inactive).

On to `C=CCC(OC(C)=O)[C@@H]1[C@@H](N(Cc2cccc3ccccc23)C(=O)Cc2ccc(F)cc2)c2cc(OCCCO)ccc2N1C(=O)Cc1ccc(OC)cc1` (stereo not given in full), for which the composite z-score is 0.0243 in assay [1]; 0.584 in assay [3]; 0.965 in [4]; -0.652 in [5]; -0.197 in assay [6]; -0.0557 in [7]. Further, the composite z-score is -0.122 in assay [8]; -0.0854 in assay [9]; -0.0482 in [10]; 0.006 in [11]; -0.0454 in assay [13]; -0.119 in [14]. In addition, the composite z-score in [15] is 0.191; in [16], -0.0343; in assay [17] it was -0.238; in assay [18], 0.191; in assay [19], 0.0157; in [20] it was 1.03. The same molecule had a z-score in assay [2] of -0.81. Also, the composite Z-score in [12] is -0.328 (inactive).

As for `CCC[C@@H]1C[C@@]1(CCC)[C@@H](NC(=O)c1cccs1)c1ccc(Cl)cc1`, the composite z-score was -0.364 in assay [1]; -2.42 in [3]; 0.883 in assay [4]; 0.881 in [5]; 0.0529 in assay [6]; 0.29 in [7]. The composite z-score was 1.39 in [8]; -0.506 in [9]; -0.0153 in [10]; 0.259 in assay [11]; -0.102 in assay [13]; -0.0617 in assay [14]. Further, the composite z-score in [15] is 0.247; in assay [16], 0.855; in assay [17], -0.199; in assay [18] it was -0.0604; in [19], -0.693; in assay [20], -0.596. In [2], this molecule showed a z-score of -2.05. The composite Z-score in assay [12] is -0.222 (inactive).

`COC(=O)[C@@]1(Cc2ccc(OC)cc2)[C@H]2c3cc(C(=O)N4CCCC4)n(Cc4ccc(C)o4)c3C[C@H]2CN1C(=O)c1ccccc1`: the composite z-score is 1.2 in assay [1]; -0.242 in assay [3]; 0.493 in assay [4]; 0.0918 in assay [5]; 0.457 in [6]; 0.444 in assay [7]. For the same molecule, the composite z-score was -0.504 in assay [8]; 0.762 in assay [9]; 0.287 in [10]; 0.963 in assay [11]; 0.74 in [13]; 0.0489 in assay [14]. For the same molecule, the composite z-score in assay [15] is 0.614; in [16], 1.23; in assay [17] it was 0.0793; in assay [18], 0.762; in [19], -0.425; in [20], 0.88. The z-score in assay [2] is -3.68. The composite Z-score in [12] is -0.282 (inactive).
